Measured values published in PubChem BioAssay (NCI).
About 79,000 compounds went through this panel and 15% of them were active in at least one assay; those are over-represented in the sample as a whole. Unmarked numbers belong to inactive results. The source made the active and inactive calls. Rule as the data show it: active = growth inhibition above about 70%; inactive = the rest.

Key:
[1] = NCI Yeast Anticancer Drug Screen. Data for the rad50 strain (AID 155);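 also: 0% = growth of vehicle-only cultures of the same strain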; details: S. cerevisiae rad50 strain growth inhibition, hits give high values
Outline: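 DNA repair mutant yeast, compound exposure, growth read-out; inhibition is taken relative to vehicle.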

[2] = NCI Yeast Anticancer Drug Screen. Data for the mec2-1 strain (AID 157); details: S. cerevisiae mec2-1 strain, hits give high values
Outline: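 Test agents were screened against the mec2-1 yeast strain, with defined DNA repair or cell cycle alteration. Growth was scored as inhibition against vehicle-only controls.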

[3] = NCI Yeast Anticancer Drug Screen. Data for the sgs1 mgt1 strain (AID 161);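 also: 0% = growth of cultures given vehicle only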; details: S. cerevisiae sgs1 mgt1 strain, hits give high values
Outline: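 Mutant yeast exposed to compound; growth scored against vehicle-only wells.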

[4] = NCI Yeast Anticancer Drug Screen. Data for the cln2 rad14 strain (AID 165);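 also: 0% = growth equal to vehicle treated cultures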; details: S. cerevisiae cln2 rad14 strain, hits give high values
Outline: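 Growth of compound-exposed yeast (cln2 rad14 genotype) measured and expressed as inhibition relative to vehicle.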

[5] = NCI Yeast Anticancer Drug Screen. Data for the bub3 strain (AID 167); details: S. cerevisiae bub3 mutant strain, hits give high values
Outline: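 In this screen, a yeast mutant lacking normal mitotic checkpoint function is challenged with compound. Relative growth versus vehicle gives the inhibition value.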

[6] = NCI Yeast Anticancer Drug Screen. Data for the mlh1 rad18 strain (AID 175); details: S. cerevisiae mlh1 rad18 strain growth inhibition, hits give high values
Outline: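 In this whole-cell yeast screen, a strain with altered DNA damage repair is challenged with compound, and its growth is measured against matched vehicle-treated controls.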

[7] = at 5.0 µM (retest, dose inferred, filed as 0.5)
[8] = at 50.0 µM (retest, dose inferred, filed as 5.0)

Row | SMILES | growth inhibition [1, 7] | growth inhibition [1, 8] | growth inhibition ([1]; at 50.0 µM) | growth inhibition [2, 7] | growth inhibition [2, 8] | growth inhibition ([2]; at 50.0 µM) | growth inhibition [3, 7] | growth inhibition [3, 8] | growth inhibition ([3]; at 50.0 µM) | growth inhibition [4, 7] | growth inhibition [4, 8] | growth inhibition ([4]; at 50.0 µM) | growth inhibition [5, 7] | growth inhibition [5, 8] | growth inhibition ([5]; at 50.0 µM) | growth inhibition [6, 7] | growth inhibition [6, 8] | growth inhibition ([6]; at 50.0 µM)
1 | CN(C=O)c1ccc2c(c1)Cc1ccccc1-2 | 14% | 80% (active) | 47.7% | 4% | 22% | 24.8% | 27% | 82% (active) | 44.9% | 2% | 40% | 58.8% | 15% | 55% | 22.2% | 13% | 74% (active) | 82% (active)
2 | CCCN(CCC)CC(O)c1cc(-c2ccccc2)nc2c(Cl)cc(Cl)cc12 (configuration not stated) | 3% | 90% (active) | 98.3% (active) | -2% | 100% (active) | 98.2% (active) | 2% | 81% (active) | 98% (active) | -5% | 99% (active) | 97.8% (active) | -1% | 99% (active) | 98.2% (active) | -2% | 94% (active) | 92.2% (active)
3 | CN(C)C(=S)/N=c1\ss/c(=N/C(=S)N(C)C)n1-c1ccc([N+](=O)[O-])cc1 | 6% | 32% | 97.8% (active) | 18% | 41% | 93.3% (active) | 1% | 33% | 97.8% (active) | -7% | -2% | 91.3% (active) | 5% | 4% | 98.8% (active) | 4% | 30% | 98.2% (active)
4 | O=C(C[n+]1ccc2ccccc2c1)c1ccc(-c2ccccc2)cc1 | -5% | 97% (active) | 98.2% (active) | -2% | 98% (active) | 97.8% (active) | -3% | 97% (active) | 98% (active) | -4% | 96% (active) | 96.8% (active) | -5% | 98% (active) | 98.5% (active) | -7% | 98% (active) | 97.8% (active)
5 | CCCCN(CCCC)CCCCNc1ccc(C)c2sc3ccccc3c(=O)c12 | 36% | 99% (active) | 98.7% (active) | 23% | 98% (active) | 99.2% (active) | 83% (active) | 98% (active) | 98.8% (active) | 18% | 98% (active) | 98.3% (active) | 50% | 98% (active) | 98.8% (active) | 65% | 98% (active) | 99.2% (active)
6 | O=CNNC(=O)Nc1ccc(Cl)cc1 | 19% | 25% | -1.5% | 10% | 14% | -3.75% | 20% | 11% | -8.8% | 32% | 19% | 22.1% | 4% | 0% | 14.6% | 20% | 21% | 7.2%
7 | CN(C)c1ccc(/C=C\c2c3ccccc3cc[n+]2[O-])cc1 | -4% | -1% | 70% | -5% | 0% | 3% | 0% | -12% | 17.9% | -5% | -5% | -10.2% | -6% | -11% | 21% | -10% | 8% | 14.8%
8 | CCCCCCCCCCCC1C(C#N)C(=O)NC(=O)C1C#N (configuration not stated) | 92% (active) | 92% (active) | 49.3% | 90% (active) | 92% (active) | 5.4% | 87% (active) | 92% (active) | 64.7% | 73% (active) | 82% (active) | -8.05% | 78% (active) | 86% (active) | -27.9% | 87% (active) | 90% (active) | 26%
9 | O=C(O)CCSSCCCCCS(=O)O | -5% | -4% | 54.9% | 4% | 10% | -1.9% | -1% | 0% | 7.95% | -10% | -22% | 1% | -3% | 9% | 13% | 0% | 9% | 13%
